In the OligoGym collection:

target: ZNF77; experiment: pooled miR-30 sensor sort-seq; sequence = guide strand; details: shRNA
Note: reference of the scale not given here.

Sequence	sensor-assay potency score (higher = more potent)
TTCCACATTTCTGACATTCATA	-1.1
TTACGGTTGAACACTCTCCCAG	-0.487
TACAATTTCTTCATCATTGGAT	0.581
TTTTCTCCAAAAATAGACCAGG	-0.35
TTAGGTACAAAATAAGTGCTAT	0.0583
TAAATGTAACAATCCAAGGAGG	-0.849
TATGTCACAGATGCTGTCCTTG	-0.213
TAACATAAATGTAACAATCCAA	-0.347
TAGACCAGGAATCACTTCCTGT	-0.274
TAAAGTAAGTGGGACATCCGAA	-0.639
TTCGGTAGGGTAACTCTTGTGC	0.248
TAATACATAAAGGTCTTCCCAC	-0.234

target: ZNF829; experiment: as above; details: shRNA

Sequence	sensor-assay potency score (higher = more potent)
TTCTCCAACATCACTTCTTTGT	-0.439
TTGAATAAGTTCTGAGCTCTGA	0.585
TTGAGCAATACTTAAAGGCTTT	-0.25
TTTACCAGTGTGAATCCTCTGA	0.327
TTCTTCACATTCATAGAGCTTC	-0.0675
TTGACTGAAATGTCTCTTCTTT	0.505
TTCATCTGTATGGATTCTCTGA	0.0212
TGAACTACAACTAAAAGCCTTG	-0.242
TACTTGACTGAAATGTCTCTTC	0.284
TTGTAGAAGTTCATCATGCATT	-0.541
TAATATTTTGGTCTCACACATT	-1.12
TTCTACATTCTTCACATTCATA	-1.09
